Source: PubChem BioAssay AID1159580 (chemical genetic matrix, 2015)
Values joined by “and” are separate entries in the source; they are usually repeats but may differ in a detail not shown here. Equal values may be shown once. Among all 5,500 compounds or so, about 2,000 (36%) were called active. Not shown: some 18% with an inconclusive outcome. No stated cut-off is given here; in the data, active means normalized growth mostly below about 0.91 (no sharp cut-off); inconclusive means no clear call, values can overlap the other calls; inactive means mostly above about 0.92. The list shows a part of the results.

Assay: chemical genetic growth profiling, strain panel (AID 1159580);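 further: tested at 20 µM; growth read once vehicle control cultures reached saturation at 30 °C; 1 = growth at the plate median or of vehicle wells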
Settings: S. cerevisiae deletion strains, growth OD

Measured: normalized growth

COc1c2ccoc2cc2oc(=O)ccc12
active: locus YBR009C, strain hhf1, stronger effect = lower value 0.886 | locus YBR231C, strain swc5, stronger effect = lower value 0.872 | locus YCL029C, strain bik1, stronger effect = lower value 0.647 | locus YDL035C, strain GPR1, stronger effect = lower value 0.734 | locus YDL074C, strain BRE1, stronger effect = lower value 0.544 | locus YDL101C, strain DUN1, stronger effect = lower value 0.613 | locus YDL134C, strain PPH21, stronger effect = lower value 0.703 | locus YDL192W, strain arf1, stronger effect = lower value 0.674 | locus YDR101C, strain arx1, stronger effect = lower value 0.741 | locus YDR137W, strain rgp1, stronger effect = lower value 1.16 [resistant] | locus YDR162C, strain NBP2, stronger effect = lower value 0.617 | locus YDR195W, strain ref2 1.38 [resistant] | locus YDR318W, strain mcm21, stronger effect = lower value 0.699 | locus YDR388W, stronger effect = lower value 0.814 | locus YDR502C, strain sam2, stronger effect = lower value 0.791 | locus YER110C, stronger effect = lower value 0.863 | locus YER155C, strain BEM2 (second series), stronger effect = lower value 0.653 | locus YER155C, strain BEM2, stronger effect = lower value 0.904 | locus YER167W, strain BCK2, stronger effect = lower value 0.885 | locus YGL078C, strain dbp3, stronger effect = lower value 0.91 | locus YGL086W, strain mad1, stronger effect = lower value 0.719 | locus YGL248W, strain PDE1, stronger effect = lower value 0.718 | locus YGL253W, strain hxk2, stronger effect = lower value 0.903 | locus YGR078C, strain PAC10, stronger effect = lower value 0.706 | locus YGR135W, strain pre9, stronger effect = lower value 0.688 | locus YGR252W, strain gcn5, stronger effect = lower value 0.554 | locus YHR030C, strain SLT2, stronger effect = lower value 0.729 and 0.802 | locus YHR079C, strain IRE1 (second series), stronger effect = lower value 0.854 | locus YHR079C, strain IRE1, stronger effect = lower value 0.801 | locus YHR094C, strain hxt1, stronger effect = lower value 0.922 | locus YHR129C, strain ARP1, stronger effect = lower value 0.863 | locus YHR142W, strain chs7, stronger effect = lower value 0.826 | locus YHR200W, strain rpn10, stronger effect = lower value 0.636 | locus YIL066C, strain RNR3, stronger effect = lower value 0.805 | locus YIL125W, strain kgd1, stronger effect = lower value 0.869 | locus YIR030C, strain dcg1, stronger effect = lower value 0.818 | locus YJL095W, strain BCK1, stronger effect = lower value 0.337 and 0.817 | locus YJL187C, strain SWE1 (second series), stronger effect = lower value 0.766 | locus YKL085W, strain MDH1 (second series), stronger effect = lower value 0.915 | locus YKL085W, strain MDH1, stronger effect = lower value 0.915 | locus YKL160W, strain elf1, stronger effect = lower value 0.902 | locus YKL190W, strain CNB1, stronger effect = lower value 0.898 | locus YKR001C, strain vps1, stronger effect = lower value 0.44 | locus YLR058C, strain SHM2, stronger effect = lower value 0.783 | locus YLR268W, strain sec22, stronger effect = lower value 0.71 | locus YLR371W, strain rom2, stronger effect = lower value 0.573 | locus YLR418C, strain cdc73, stronger effect = lower value 0.494 | locus YML016C, strain PPZ1, stronger effect = lower value 0.809 | locus YML032C, strain rad52, stronger effect = lower value 0.411 | locus YML120C, strain ndi1, stronger effect = lower value 0.901 | locus YML124C, strain tub3, stronger effect = lower value 0.872 | locus YMR078C, strain ctf18, stronger effect = lower value 0.878 | locus YMR223W, strain ubp8, stronger effect = lower value 0.764 | locus YNL067W, strain RPL9B, stronger effect = lower value 0.791 | locus YNL233W, strain BNI4, stronger effect = lower value 0.74 | locus YNL248C, strain rpa49, stronger effect = lower value 0.575 | locus YNL250W, strain rad50, stronger effect = lower value 0.856 | locus YNL271C, strain bni1, stronger effect = lower value 0.858 | locus YNL298W, strain CLA4, stronger effect = lower value 0.77 | locus YNL307C, strain MCK1, stronger effect = lower value 0.666 | locus YNR052C, strain pop2, stronger effect = lower value 0.737 | locus YOL006C, strain TOP1, stronger effect = lower value 0.419 | locus YOL147C, strain pex11, stronger effect = lower value 0.757 | locus YOR001W, strain rrp6, stronger effect = lower value 0.87 | locus YOR061W, strain CKA2, stronger effect = lower value 0.872 | locus YOR069W, strain VPS5, stronger effect = lower value 0.852 | locus YOR083W, strain WHI5, stronger effect = lower value 0.799 | locus YOR106W, strain vam3, stronger effect = lower value 0.854 | locus YOR136W, strain idh2, stronger effect = lower value 0.888 | locus YOR144C, strain elg1, stronger effect = lower value 0.852 | locus YOR184W, strain ser1, stronger effect = lower value 0.46 | locus YOR231W, strain MKK1, stronger effect = lower value 0.83 | locus YOR270C, strain vph1, stronger effect = lower value 0.751 | locus YPL051W, strain arl3, stronger effect = lower value 0.91 | locus YPL106C, strain sse1, stronger effect = lower value 0.78 | locus YPR163C, strain tif3, stronger effect = lower value 0.672 | locus YPR167C, strain met16, stronger effect = lower value 0.775 | strain wtn01, stronger effect = lower value 0.731
inactive: locus YAL021C, strain ccr4, stronger effect = lower value 0.957 | locus YAL026C, strain drs2, stronger effect = lower value 0.936 | locus YAL030W, strain snc1, stronger effect = lower value 0.993 | locus YBL061C, strain skt5, stronger effect = lower value 0.971 | locus YBR021W, strain FUR4, stronger effect = lower value 1.1 | locus YBR023C, strain chs3, stronger effect = lower value 0.968 | locus YBR171W, strain sec66, stronger effect = lower value 0.954 | locus YBR229C, strain ROT2, stronger effect = lower value 0.967 | locus YBR279W, strain paf1, stronger effect = lower value 0.974 | locus YCL011C, strain gbp2, stronger effect = lower value 0.942 | locus YCL016C, strain dcc1, stronger effect = lower value 0.959 | locus YCL061C, strain MRC1, stronger effect = lower value 0.97 | locus YCL069W, strain vba3, stronger effect = lower value 0.968 | locus YCR088W, strain abp1, stronger effect = lower value 0.987 | locus YDL005C, strain med2, stronger effect = lower value 0.996 | locus YDL040C, strain nat1, stronger effect = lower value 0.992 | locus YDL185W, strain tfp1, stronger effect = lower value 0.911 | locus YDR001C, strain nth1, stronger effect = lower value 0.976 | locus YDR069C, strain doa4, stronger effect = lower value 0.96 | locus YDR159W, strain sac3, stronger effect = lower value 1.04 | locus YDR297W, strain sur2, stronger effect = lower value 0.99 | locus YDR335W, strain msn5, stronger effect = lower value 0.953 | locus YDR392W, strain spt3, stronger effect = lower value 0.761 | locus YEL003W, strain gim4, stronger effect = lower value 0.96 | locus YEL037C, strain rad23, stronger effect = lower value 0.942 | locus YEL061C, strain CIN8 (second series), stronger effect = lower value 0.958 | locus YER015W, strain faa2, stronger effect = lower value 0.981 | locus YER016W, strain bim1, stronger effect = lower value 0.973 | locus YER111C, strain swi4, stronger effect = lower value 0.975 | locus YFR010W, strain ubp6, stronger effect = lower value 0.936 | locus YGL167C, strain pmr1, stronger effect = lower value 0.981 | locus YGL173C, strain kem1, stronger effect = lower value 0.96 | locus YGL227W, strain vid30, stronger effect = lower value 0.976 | locus YGL240W, strain doc1, stronger effect = lower value 0.896 | locus YGR229C, strain SMI1, stronger effect = lower value 0.839 | locus YHR013C, strain ard1, stronger effect = lower value 0.856 | locus YHR027C, strain rpn1, stronger effect = lower value 0.983 | locus YIL073C, strain SPO22, stronger effect = lower value 0.757 | locus YJL092W, strain hpr5, stronger effect = lower value 0.976 | locus YJL095W, strain BCK1 (second series), stronger effect = lower value 0.966 | locus YJL115W, strain asf1, stronger effect = lower value 0.967 | locus YJL129C, strain trk1, stronger effect = lower value 1.09 | locus YJL134W, strain LCB3, stronger effect = lower value 0.957 | locus YJL154C, strain vps35, stronger effect = lower value 0.977 | locus YJL164C, strain tpk1, stronger effect = lower value 0.937 | locus YJL166W, strain qcr8, stronger effect = lower value 0.91 | locus YJL168C, strain set2, stronger effect = lower value 0.958 | locus YJL187C, strain SWE1, stronger effect = lower value 1 | locus YJR066W, strain TOR1, stronger effect = lower value 0.829 | locus YKL009W, strain mrt4, stronger effect = lower value 0.914 | locus YKL068W, stronger effect = lower value 0.973 | locus YKR026C, strain gcn3, stronger effect = lower value 0.951 | locus YKR091W, strain srl3, stronger effect = lower value 0.996 | locus YLL001W, strain dnm1, stronger effect = lower value 0.977 | locus YLL026W, stronger effect = lower value 0.98 | locus YLL041C, strain sdh2, stronger effect = lower value 0.992 | locus YLR027C, strain aat2, stronger effect = lower value 0.971 | locus YLR039C, strain RIC1, stronger effect = lower value 0.906 | locus YLR102C, strain apc9, stronger effect = lower value 0.929 | locus YLR113W, strain HOG1, stronger effect = lower value 0.948 | locus YLR221C, strain rsa3, stronger effect = lower value 0.941 | locus YLR258W, strain gsy2, stronger effect = lower value 0.975 | locus YLR262C, strain YPT6 (second series), stronger effect = lower value 1.09 | locus YLR320W, strain mms22, stronger effect = lower value 0.887 | locus YLR342W, strain FKS1, stronger effect = lower value 1.01 | locus YLR357W, strain rsc2, stronger effect = lower value 1.13 | locus YLR370C, strain arc18, stronger effect = lower value 0.969 | locus YLR384C, strain iki3, stronger effect = lower value 0.956 | locus YMR058W, strain fet3, stronger effect = lower value 0.953 | locus YMR125W, strain sto1, stronger effect = lower value 1.03 | locus YMR129W, stronger effect = lower value 0.977 | locus YMR205C, strain PFK2, stronger effect = lower value 1.03 | locus YMR231W, strain pep5, stronger effect = lower value 0.983 | locus YMR307W, strain GAS1, stronger effect = lower value 0.974 | locus YNL071W, strain lat1, stronger effect = lower value 0.972 | locus YNL183C, strain NPR1, stronger effect = lower value 0.858 | locus YNL209W, strain ssb2, stronger effect = lower value 0.976 | locus YNL322C, strain KRE1 (second series), stronger effect = lower value 1.02 | locus YNR049C, strain mso1, stronger effect = lower value 0.991 | locus YOL012C, strain htz1 0.31 | locus YOR070C, strain gyp1, stronger effect = lower value 0.979 | locus YOR080W, strain dia2, stronger effect = lower value 0.979 | locus YOR265W, strain rbl2, stronger effect = lower value 0.989 | locus YOR290C, strain snf2, stronger effect = lower value 0.877 | locus YOR316C, strain cot1, stronger effect = lower value 0.975 | locus YPL078C, strain atp4, stronger effect = lower value 0.893 | locus YPL240C, strain hsp82, stronger effect = lower value 0.973 | locus YPL256C, strain CLN2, stronger effect = lower value 0.907 | locus YPR119W, strain clb2, stronger effect = lower value 0.964 | locus YPR141C, strain kar3, stronger effect = lower value 0.997
